The source of these data is PubChem BioAssay (NCATS).

Unmarked numbers belong to inactive results. Records with an inconclusive call do not appear. The source made the active and inactive calls. Unless noted, calls follow the shape of the dose curve; as a rule, active = well fitted curve in either direction with a large enough effect (not every such curve was filed as active); inconclusive = small, poorly fitted or top-dose-only effect, or another doubt; inactive = flat fitted curve, though single readings scatter.

The target in test [1] is Lysosomal acid glucosylceramidase (Homo sapiens) (UniProt P04062). As to the kind of experiment: Glucocerebrosidase-p2 (AID 348; in the data active = potency below about 10 µM; also: potency is read from the fitted curve at half-maximal effect). Particulars: purified GBA, blue fluorogenic substrate, 40 min. In short, it runs like this: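 Normal human glucocerebrosidase (0.2 nM) with blue fluorogenic substrate (80 uM final) in citrate/phosphate pH 5.9 with 10mM sodium taurocholate, 0.01% tween-20; 40 min RT, NaOH/glycine stop; fluorescence Ex 365/Em 440; AC50 from a titration from 0.6 nM upwards.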
Lysosomal acid glucosylceramidase (Homo sapiens), sequence (P04062 whole entry, looked up): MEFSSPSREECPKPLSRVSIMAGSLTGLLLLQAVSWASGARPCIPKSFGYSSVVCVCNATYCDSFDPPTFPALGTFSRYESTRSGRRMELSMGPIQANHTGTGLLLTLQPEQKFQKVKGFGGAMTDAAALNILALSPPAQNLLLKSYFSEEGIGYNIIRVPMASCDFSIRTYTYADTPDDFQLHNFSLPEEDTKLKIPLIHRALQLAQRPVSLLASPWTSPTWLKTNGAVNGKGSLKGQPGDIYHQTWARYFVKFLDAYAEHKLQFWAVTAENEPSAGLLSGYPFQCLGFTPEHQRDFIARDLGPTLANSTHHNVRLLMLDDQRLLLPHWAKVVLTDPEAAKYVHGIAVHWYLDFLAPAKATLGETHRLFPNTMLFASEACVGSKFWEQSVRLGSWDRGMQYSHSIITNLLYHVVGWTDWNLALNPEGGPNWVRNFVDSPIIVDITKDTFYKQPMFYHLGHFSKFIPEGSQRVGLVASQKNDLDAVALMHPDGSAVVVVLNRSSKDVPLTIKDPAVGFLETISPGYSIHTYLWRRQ

Test [2] can be described thus: AP1 Signaling Pathway (AID 357).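 Also: ME-180 reporter cells stimulated with EGF at its EC50 level; % is scaled to controls: 0 for no effect and ±100 for the full control effect.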 Particulars: ME-180 AP-1-bla reporter, EGF-induced, beta-lactamase ratio, 5 h; at 7.69 µM (top of the series) unless noted. The method in brief:
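Read-out was the 460nm/530nm emission ratio (excitation 405nm) after CCF4 loading for 2.5 hours at room temperature. Cells carried an AP-1-driven beta-lactamase reporter, were stimulated with EC50 EGF plus compound for 5 hours, and AC50 values came from titrations.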

Test [3] deals with Cytochrome P450 1A2 (Homo sapiens) (UniProt P05177). As to the kind of experiment: p450-cyp1a2 (AID 410; calls by dose curve; also: potency is read from the fitted curve at half-maximal effect). The following applies: recombinant CYP1A2, luciferin-ME demethylation, luminescence; series mostly up to 57 µM. The method in brief: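 Luminescent demethylation readout: Luciferin-ME (100uM, equal to Km) turned over by 20nM CYP1A2 for 60 min at room temperature after NADPH regeneration addition, following 10 min compound preincubation. Normalization used 57 uM furafylline as full inhibition.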
Cytochrome P450 1A2 (Homo sapiens), sequence (P05177 whole entry, looked up): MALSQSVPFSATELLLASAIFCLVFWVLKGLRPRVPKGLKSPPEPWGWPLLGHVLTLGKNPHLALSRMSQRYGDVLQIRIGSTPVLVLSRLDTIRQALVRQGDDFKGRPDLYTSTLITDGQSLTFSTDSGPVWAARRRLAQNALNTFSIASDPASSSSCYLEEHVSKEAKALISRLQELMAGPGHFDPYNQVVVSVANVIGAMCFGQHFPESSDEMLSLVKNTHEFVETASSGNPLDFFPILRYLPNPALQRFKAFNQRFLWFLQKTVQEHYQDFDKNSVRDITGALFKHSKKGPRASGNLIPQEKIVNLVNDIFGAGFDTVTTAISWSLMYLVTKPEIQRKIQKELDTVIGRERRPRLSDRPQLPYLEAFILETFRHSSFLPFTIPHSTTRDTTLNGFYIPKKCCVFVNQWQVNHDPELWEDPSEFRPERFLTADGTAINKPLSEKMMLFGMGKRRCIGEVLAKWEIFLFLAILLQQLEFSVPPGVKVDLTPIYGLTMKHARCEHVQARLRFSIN

Test [4] is described as follows: NFAT Signaling Pathway (AID 444).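 Also: carbachol stimulus at about its EC50 of 1 µM final; % is scaled to controls: 0 for no effect and ±100 for the full control effect.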 The following applies: Jurkat NFAT-bla M1, carbachol, beta-lactamase ratio, 5 h; at 7.69 µM (top of the series) unless noted. In short, it runs like this:
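Jurkat cells with NFAT-driven β-lactamase reporter and co-expressed M1 receptor, stimulated with carbachol (final 1 uM, ~EC50), compound titration, 5 h at 37 °C. CCF4 loaded 1 h at RT; 460/530 nm ratio gave %activity and AC50.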

Test [5] in a line: Stat Signaling Pathway (AID 446).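 Also: ME-180 cervical cancer cells given 40 pM IL-6 alongside compound; SIE-controlled beta-lactamase reporter measured as 460/530 nm FRET emission ratio; % is scaled to controls: 0 for no effect and ±100 for the full control effect.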 Particulars: ME-180 SIE beta-lactamase reporter, IL-6 stimulated, 5 h; at 7.69 µM (top of the series) unless noted. The method in brief: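 FRET read-out (405 nm excitation, 460/530 nm emission) of a beta-lactamase reporter under a STAT-inducible element in ME-180 cervical carcinoma cells. Cells with compound receive 40 pM IL-6 for 5 h. Values are normalised to AC90 stimulation and AC90 JAK-inhibitor controls.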

The target of test [6] is Glucocorticoid receptor (Homo sapiens) (UniProt P04150). Put plainly: GR-GFP Redistribution (AID 450;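 active = compounds whose dose series gives a full or clear partial fitted curve of increased nuclear translocation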; also: potency is read from the fitted curve at half-maximal effect). The following applies: U2OS GR-GFP nuclear translocation, laser cytometry, 2 h.
Glucocorticoid receptor (Homo sapiens), sequence (P04150 whole entry, looked up, the tested form may be a part): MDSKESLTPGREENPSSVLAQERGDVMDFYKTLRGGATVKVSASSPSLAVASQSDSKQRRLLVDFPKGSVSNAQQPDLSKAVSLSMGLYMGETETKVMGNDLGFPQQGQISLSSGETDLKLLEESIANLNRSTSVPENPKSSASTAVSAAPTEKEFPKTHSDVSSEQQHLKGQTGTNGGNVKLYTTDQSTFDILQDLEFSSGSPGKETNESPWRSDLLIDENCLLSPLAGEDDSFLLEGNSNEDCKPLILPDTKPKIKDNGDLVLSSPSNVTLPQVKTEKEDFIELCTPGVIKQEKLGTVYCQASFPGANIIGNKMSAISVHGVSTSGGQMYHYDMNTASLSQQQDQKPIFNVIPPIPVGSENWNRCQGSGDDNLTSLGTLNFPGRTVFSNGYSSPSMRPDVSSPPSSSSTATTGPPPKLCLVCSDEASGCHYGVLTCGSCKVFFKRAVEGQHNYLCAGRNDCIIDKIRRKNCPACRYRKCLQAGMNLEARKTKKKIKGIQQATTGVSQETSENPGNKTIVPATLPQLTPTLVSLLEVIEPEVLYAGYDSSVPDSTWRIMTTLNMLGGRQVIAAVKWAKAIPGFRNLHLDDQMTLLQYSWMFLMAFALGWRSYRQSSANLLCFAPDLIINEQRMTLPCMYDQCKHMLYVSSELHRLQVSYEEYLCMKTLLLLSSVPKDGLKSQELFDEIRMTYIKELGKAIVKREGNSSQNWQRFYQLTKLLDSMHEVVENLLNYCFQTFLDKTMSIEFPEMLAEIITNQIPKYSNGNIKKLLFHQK
Test [7] shares this target. As to the kind of experiment: GR-EFC Redistribution (AID 451; calls by dose curve; also: potency is read from the fitted curve at half-maximal effect). The following applies: CHO-K1 GR-EFC translocation, beta-gal luminescence, 2 h. In short, it runs like this: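 CHO-K1 cells expressing nuclear EA and GR-ED fragments of b-gal; compounds titrated up to 46 uM final, 2 h at 37 C. GR nuclear translocation read as complemented b-gal luminescence after 1 h RT detection.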

The target in test [8] is Mitogen-activated protein kinase 10 (Mus musculus) (UniProt Q61831). Put plainly: JNK3 AlphaScreen Assay (AID 530).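 Also: kinase came from lysate of stimulated human HepG2 cells; signal reports phosphorylation of biotinylated GST-cJun 1-79 at Ser73 with 10 µM ATP; % is scaled to controls: 0 for no effect and ±100 for the full control effect.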 The following applies: JNK3 lysate, c-Jun phosphorylation; series mostly up to 57.1 µM. In short, it runs like this: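 Activity was read by AlphaScreen after JNK3-containing HepG2 lysate (cytokine pre-activated) phosphorylated biotinylated GST-cJun with 10 uM ATP at room temperature. Phospho-Ser73 cJun antibody with Protein-A acceptor beads provided detection.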
Background: Alpha assays give light when donor and acceptor beads are brought close together.

For test [9], the target named is 3',5'-cyclic-AMP phosphodiesterase 4B (Homo sapiens) (UniProt Q07343). Put plainly: qHTS Assay for Inhibitors of PDE-IV (AID 607; active = well fitted activation curve with a large enough effect in the main read-out, with a control signal flat, not every such curve was filed as active; also: potency is read from the fitted curve at half-maximal effect). Particulars: HEK293 ACTOne CNG channel cells, membrane potential fluorescence; series mostly up to 22.9 µM. In short, it runs like this: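 Cell-based read-out of cAMP via a modified cyclic nucleotide-gated channel and membrane potential dye (535/590 nm) in HEK293 cells expressing PDE4 endogenously. Compounds tested up to 22.9 uM final; 100 uM RO 20-1724 reference.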
3',5'-cyclic-AMP phosphodiesterase 4B (Homo sapiens), sequence (Q07343 whole entry, looked up): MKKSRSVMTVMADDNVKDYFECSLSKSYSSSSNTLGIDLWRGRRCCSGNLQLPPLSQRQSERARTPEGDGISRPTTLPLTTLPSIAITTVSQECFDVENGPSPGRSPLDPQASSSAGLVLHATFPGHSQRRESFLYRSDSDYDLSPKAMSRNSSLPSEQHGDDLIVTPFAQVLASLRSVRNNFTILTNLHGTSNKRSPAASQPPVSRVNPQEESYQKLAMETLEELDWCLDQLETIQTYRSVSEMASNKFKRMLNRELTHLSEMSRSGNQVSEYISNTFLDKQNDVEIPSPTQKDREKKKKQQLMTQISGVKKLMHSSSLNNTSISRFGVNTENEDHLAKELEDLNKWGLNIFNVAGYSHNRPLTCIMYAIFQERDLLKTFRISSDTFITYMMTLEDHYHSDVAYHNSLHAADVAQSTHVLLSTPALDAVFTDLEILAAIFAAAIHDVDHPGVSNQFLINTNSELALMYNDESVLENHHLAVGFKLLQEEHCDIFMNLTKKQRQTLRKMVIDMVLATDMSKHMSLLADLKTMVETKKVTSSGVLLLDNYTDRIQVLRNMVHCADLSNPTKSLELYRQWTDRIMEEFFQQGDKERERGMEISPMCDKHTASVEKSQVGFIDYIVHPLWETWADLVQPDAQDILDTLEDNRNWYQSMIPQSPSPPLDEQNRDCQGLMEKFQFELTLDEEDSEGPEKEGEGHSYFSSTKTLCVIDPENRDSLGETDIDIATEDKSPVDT

Test [10] addresses Cytochrome P450 3A4 (Homo sapiens) (UniProt P08684). Put plainly: qHTS Assay for Inhibitors and Substrates of Cytochrome P450 3A4 (AID 884; active = well fitted curve in the direction sought with a large enough effect; an effect the other way counts as inactive or inconclusive; also: potency is read from the fitted curve at half-maximal effect; nearly all actives have a fitted effect of over 50% in size). Particulars: recombinant CYP3A4, Luciferin-PPXE luminescence; series mostly up to 57.1 µM. In short, it runs like this:
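Luminescent readout of luciferin produced by CYP3A4 (20 nM) dealkylation of Luciferin-PPXE, 25 uM (its KM). NADPH-driven reaction ran 60 min at RT after 10 min compound preincubation; data scaled to 57 uM ketoconazole as 100% inhibition.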
For orientation: In qHTS, concentration-response curves come from the screen itself.

Test [11] shares this target. As to the kind of experiment: qHTS Assay for Activators of Cytochrome P450 3A4 (AID 885; active = well fitted curve in the direction sought with a large enough effect; an effect the other way counts as inactive or inconclusive; also: nearly all actives have a fitted effect of over 65% in size). The following applies: recombinant CYP3A4, Luciferin-PPXE luminescence, 60 min; series mostly up to 57.1 µM. The method in brief: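 Luminescent readout of luciferin formed from 25 uM Luciferin-PPXE (KM level) by 20 nM CYP3A4 in 200 mM KPO4, with 60 min NADPH-driven reaction at room temperature after 10 min compound exposure. Ketoconazole (57 uM) defined 100% inhibition.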

Test [12] can be described thus: qHTS Assay for Identification of Small Molecule Agonists for Hypoxia Response Element Signaling Pathway (AID 914; active = well fitted activation curve with a large enough effect in the signal ratio, with a control signal flat, not every such curve was filed as active; the % refers to the signal ratio; also: % of control where 0% means no effect). Particulars: ME-180 (cervical carcinoma) HRE-bla reporter, beta-lactamase ratio, CoCl2, 17 h; activation: active compounds read high. The method in brief:
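Reporter activity (beta-lactamase, CCF4 460nm/530nm ratio) in HRE-bla ME-180 cells is recorded after 17 h compound exposure with EC50 CoCl2 at 37 degrees Celsius. AC50 values come from titration data.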

Test [13] has as its target Ubiquitin carboxyl-terminal hydrolase 1 (Homo sapiens) (UniProt O94782). As to the kind of experiment: Inhibitors of USP1/UAF1: Pilot qHTS (AID 504865; active = well fitted curve in the direction sought with a large enough effect; an effect the other way counts as inactive or inconclusive;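 also: rhodamine fluorescence freed from ubiquitin-rhodamine substrate followed over time; top concentration of the series differs between compounds; % is scaled to controls: 0 for no effect and ±100 for the full control effect; nearly all actives have a fitted effect of over 35% in size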). The following applies: purified USP1/UAF1, Ub-rhodamine cleavage fluorescence; series mostly up to 54.9 µM. In short, it runs like this: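 1nM USP1/UAF1 + cpd, 15 min RT; start w/ Ub-Rho 150nM final; kinetic FL 480/540 nm, 6 reads q60 s. Buffer 50mM HEPES pH 7.8, 0.5mM EDTA, 1mM TCEP, 0.01% Tween-20, 0.1 mg/ml BSA.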

Test [14] in a line: Primary qHTS for small molecule stabilizers of the endoplasmic reticulum resident proteome: Secreted ER Calcium Modulated Protein (SERCaMP) assay (AID 1508630; active = well fitted curve in the direction sought with a large enough effect; an effect the other way counts as inactive or inconclusive; also: % is scaled to controls: 0 for no effect and ±100 for the full control effect). Particulars: SH-SY5Y GLuc-SERCaMP (Gaussia luciferase released on ER calcium loss) secretion, thapsigargin, luminescence; series mostly up to 38.4 µM. The method in brief: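 The SH-SY5Y reporter protocol was run at 3 concentrations up to 38.3 uM (primary) or 11 concentrations (follow-up): 16 h compound, 100 nM thapsigargin for 4 h, then extracellular luciferase luminescence.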

Cytochrome P450 3A4 (Homo sapiens), sequence (P08684 whole entry, looked up): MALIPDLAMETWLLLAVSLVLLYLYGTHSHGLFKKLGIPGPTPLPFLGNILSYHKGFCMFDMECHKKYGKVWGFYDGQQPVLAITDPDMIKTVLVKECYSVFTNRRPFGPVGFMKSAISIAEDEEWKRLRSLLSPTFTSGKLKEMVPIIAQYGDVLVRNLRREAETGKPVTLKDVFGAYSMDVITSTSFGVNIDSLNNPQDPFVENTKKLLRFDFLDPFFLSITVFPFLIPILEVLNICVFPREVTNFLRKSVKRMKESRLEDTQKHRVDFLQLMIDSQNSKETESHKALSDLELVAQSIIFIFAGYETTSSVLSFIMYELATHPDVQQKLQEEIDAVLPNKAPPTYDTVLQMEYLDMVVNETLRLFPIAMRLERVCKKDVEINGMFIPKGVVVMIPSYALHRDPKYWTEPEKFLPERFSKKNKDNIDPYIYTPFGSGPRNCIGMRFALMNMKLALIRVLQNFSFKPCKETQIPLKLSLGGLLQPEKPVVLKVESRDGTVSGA
Ubiquitin carboxyl-terminal hydrolase 1 (Homo sapiens), sequence (O94782 whole entry, looked up): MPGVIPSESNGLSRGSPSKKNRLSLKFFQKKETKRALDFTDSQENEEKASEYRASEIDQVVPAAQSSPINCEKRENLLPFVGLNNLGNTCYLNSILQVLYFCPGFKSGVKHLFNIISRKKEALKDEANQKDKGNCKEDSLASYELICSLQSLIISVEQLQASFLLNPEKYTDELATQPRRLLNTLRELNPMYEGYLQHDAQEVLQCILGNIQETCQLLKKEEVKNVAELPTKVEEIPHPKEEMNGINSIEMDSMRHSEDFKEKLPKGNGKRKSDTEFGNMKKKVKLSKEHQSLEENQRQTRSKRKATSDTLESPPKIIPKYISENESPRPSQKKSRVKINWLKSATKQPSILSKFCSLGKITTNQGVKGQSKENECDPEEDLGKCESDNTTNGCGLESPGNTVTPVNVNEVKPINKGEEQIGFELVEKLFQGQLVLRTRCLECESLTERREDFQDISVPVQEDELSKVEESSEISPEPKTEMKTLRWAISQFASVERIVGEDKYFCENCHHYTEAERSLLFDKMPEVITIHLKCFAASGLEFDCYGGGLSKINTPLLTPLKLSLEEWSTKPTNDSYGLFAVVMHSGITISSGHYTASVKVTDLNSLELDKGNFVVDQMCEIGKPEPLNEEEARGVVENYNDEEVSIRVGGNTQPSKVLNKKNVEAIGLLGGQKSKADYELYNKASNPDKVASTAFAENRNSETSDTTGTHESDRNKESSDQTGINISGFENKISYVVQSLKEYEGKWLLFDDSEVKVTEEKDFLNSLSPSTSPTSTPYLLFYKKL

On to `c1ccc(CNc2ncncc2-c2ccoc2)cc1`, for which the Potency in test [1] is above 11.4 µM; in [3], 5.01 µM (active); in [6], above 46 µM; in [7], above 46 µM; in test [10] it was 2 µM (active). In addition, the activity change, negative = inhibition in [2] is 9.24%; in test [4] it was 17%. Further, in [5], the activity, negative = inhibition was -8.66%. Moreover, the Potency entry in test [8], in test [9], in test [11] and in test [13] was “inactive” each time. For the same molecule, in test [12], the activation is 1.1%. In test [14], the outcome was inactive.

For `COc1ccc(CNc2ccnc(-c3cccc(NS(C)(=O)=O)c3)n2)c(OC)c1`, the Potency is above 11.4 µM in [1]; 15.8 µM (active) in test [3]; above 46 µM in [6]; above 46 µM in test [7]; 2 µM (active) in [9]; 3.98 µM (active) in test [10]. Further, the activity change, negative = inhibition was -18.2% in [2] and 8.15% in test [4]. The activity, negative = inhibition in test [5] is -1.05%. Besides, the Potency result in [8], in test [11] and in test [13] was “inactive” in each case. In addition, in test [14], the outcome was inactive.

As for `N#Cc1cccc(-c2cc(NCc3cccnc3)ncn2)c1`, the Potency in test [1] was above 11.4 µM; in [3] it was 0.0398 µM (active); in test [6], above 46 µM; in test [7] it was above 46 µM; in [10] it was 2.51 µM (active). Further, the activity change, negative = inhibition in test [2] is 11.5%; in test [4], 3.13%. The activity, negative = inhibition in test [5] is -25.4%. The Potency entry in test [8], in [9], in test [11] and in [13] was “inactive” each time. Further, the outcome in [14] was inactive.

For `COc1cccc(Cn2c(=O)c(-c3cccc(C#N)c3)nc3cnc(OC)nc32)c1`, the Potency is above 11.4 µM in [1]; 10 µM (active) in [3]; above 9.22 µM in test [6]; above 46 µM in test [7]; 3.16 µM (active) in test [10]. Further, the activity change, negative = inhibition was -6.86% in test [2] and -8.15% in test [4]. The activity, negative = inhibition in [5] was -4.38%. The Potency result in test [8], in [11] and in test [13] was “inactive” throughout. Also, the result in [14] was inactive.

Consider `O=c1c(-c2ccccc2)nc2cncnc2n1Cc1ccccc1Cl`, for which the Potency in test [1] was above 11.4 µM; in test [3], 2 µM (active); in test [6] it was above 9.22 µM; in test [7] it was above 46 µM. Also, the figures for the activity change, negative = inhibition in test [2] and in test [4] were 1.43% and -6.41%, respectively. Moreover, the activity, negative = inhibition in test [5] was 5.03%. Also, in test [8], the Potency entry is “inactive”. Further, the result in test [14] was inactive.

`CC(=O)NCCNc1nc(-c2ccc3c(c2)OCO3)nc2ccccc12`: the Potency in [1] was above 11.4 µM; in test [3] it was 2.51 µM (active); in test [6] it was above 46 µM; in test [7] it was above 46 µM; in test [10], 3.98 µM (active). In addition, the activity change, negative = inhibition is -7.08% in test [2] and 5.61% in [4]. Also, in test [5], the activity, negative = inhibition is 4.37%. For the same molecule, the Potency result in test [8], in test [9], in test [11] and in [13] was “inactive” in each case. Also, the outcome in test [14] was inactive.
